This is part of a sample that, as a whole, favours compounds with a hit. Of some 83,000 tested, about 20% had one in any assay.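 Single-dose data. Exposure time 48 hours. Values below 10 considered active.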 Values without a mark were called inactive. Calls of active or inactive are those of the source.

Consider 10 compounds from PubChem BioAssay (NCI).

Among the test systems are SK-MEL-2 melanoma; EKVX NSCLC; SN12C renal; UO-31 renal; TK-10 renal; CAKI-1 renal; CCRF-CEM leukemia; MOLT-4 leukemia; RPMI-8226 leukemia; OVCAR-8 ovarian; OVCAR-5 ovarian; OVCAR-4 ovarian; SK-OV-3 ovarian; IGROV1 ovarian; OVCAR-3 ovarian; HS 578T breast; NCI/ADR-RES ovarian; ACHN renal; A498 renal; SR leukemia.
What all share (test): NCI-60 one-dose screen, 48 h (100 = growth as untreated, 0 = no growth, -100 = all killed)
Common to all, as to settings: 10 µM unless noted

Consider `O=C(O)c1ccc(N=CC(=O)c2ccc(-c3ccccc3)cc2)cc1`, for which the growth in the assay on SK-MEL-2 melanoma was 108%; in the assay with EKVX NSCLC, 99.3%; in the assay on SN12C renal it was 95.8%; in the assay on UO-31 renal, 93.5%; in the assay with TK-10 renal, 96.8%; in the assay on CAKI-1 renal it was 102%. For the same compound, the growth in the assay on CCRF-CEM leukemia is -57.9% (active); with MOLT-4 leukemia it was 99.9%; in the assay with RPMI-8226 leukemia, 90.3%; with OVCAR-8 ovarian, 98.7%; in the assay on OVCAR-5 ovarian, 92.6%; in the assay with OVCAR-4 ovarian, 101%. Besides, the growth is 110% with SK-OV-3 ovarian; 102% with IGROV1 ovarian; 119% in the assay with OVCAR-3 ovarian; 88.9% in the assay on HS 578T breast; 94.9% in the assay with NCI/ADR-RES ovarian.
As for `OC(COc1cccc2ccccc12)CN1CCN(c2ccccc2Cl)CC1` (stereo unspecified), the growth in the assay with SK-MEL-2 melanoma is 44.6%; in the assay with EKVX NSCLC it was 102%; in the assay with SN12C renal, 105%; in the assay on UO-31 renal it was 85.1%; in the assay with TK-10 renal, 100%; in the assay on ACHN renal, 102%. In addition, the growth in the assay on A498 renal was 90%; in the assay on MOLT-4 leukemia, 107%; with SR leukemia it was 78.3%; in the assay on OVCAR-8 ovarian, 98.4%; in the assay on OVCAR-5 ovarian, 85.3%; in the assay with OVCAR-4 ovarian, 92.7%. Also, the growth was 89.2% in the assay on SK-OV-3 ovarian; 117% in the assay on IGROV1 ovarian; 101% in the assay with OVCAR-3 ovarian; 107% with HS 578T breast; 89.4% in the assay with NCI/ADR-RES ovarian.
Consider `Oc1ccc(N=Cc2ccccc2O)cc1`, for which the growth in the assay with SK-MEL-2 melanoma is 141%; in the assay with EKVX NSCLC, 103%; with SN12C renal, 102%; in the assay with UO-31 renal, 77.3%; in the assay on TK-10 renal, 101%; with ACHN renal, 88.3%. The growth with A498 renal was 112%; with CCRF-CEM leukemia, 79.5%; in the assay with SR leukemia, 83.7%; in the assay with OVCAR-8 ovarian, 83.6%; with OVCAR-5 ovarian it was 87.3%; with OVCAR-4 ovarian it was 89.3%. Also, the growth with SK-OV-3 ovarian is 98.5%; in the assay with IGROV1 ovarian, 90.2%; in the assay on OVCAR-3 ovarian, 90.6%; with HS 578T breast, 112%; in the assay with NCI/ADR-RES ovarian, 98.2%.
As to `O=C(/C=C/c1ccccc1)c1ccc(O)c(CN2CCN(c3cc4c(cc3F)c(=O)c(C(=O)O)cn4C3CC3)CC2)c1`, the growth is 22.8% in the assay on SK-MEL-2 melanoma; 43.3% with EKVX NSCLC; 8.48% (active) in the assay on SN12C renal; 12.3% in the assay on UO-31 renal; 62.7% with TK-10 renal; 20.6% in the assay with CAKI-1 renal. Further, the growth with A498 renal was -18.4% (active); with CCRF-CEM leukemia, 18.4%; in the assay on MOLT-4 leukemia it was 35.8%; with RPMI-8226 leukemia it was -7.8% (active); in the assay on OVCAR-8 ovarian, 9.75% (active); in the assay with OVCAR-5 ovarian, 38.2%. The growth in the assay on OVCAR-4 ovarian was 85%; in the assay on SK-OV-3 ovarian it was 20.3%; in the assay with IGROV1 ovarian, 28.7%; with OVCAR-3 ovarian, 18.4%; in the assay on HS 578T breast, 31%.
As to `CC(=O)c1nc2ccccc2n1CC(=O)c1cccc(Cl)c1`, the growth in the assay with SK-MEL-2 melanoma is 61.9%; in the assay with EKVX NSCLC, 17.1%; in the assay on SN12C renal, 31.9%; with UO-31 renal it was 28.3%; in the assay with TK-10 renal, 34.3%; with CAKI-1 renal, 5.79% (active). In addition, the growth in the assay with A498 renal is 88.5%; in the assay on CCRF-CEM leukemia it was 5.08% (active); in the assay with MOLT-4 leukemia, 4.87% (active); in the assay with SR leukemia it was -12.6% (active); in the assay with RPMI-8226 leukemia, -11.8% (active); in the assay with OVCAR-8 ovarian, 10.1%. Further, the growth was 47.5% in the assay with OVCAR-5 ovarian; 22.9% in the assay with OVCAR-4 ovarian; 17.5% with SK-OV-3 ovarian; -31.3% (active) in the assay on OVCAR-3 ovarian; 19% in the assay on HS 578T breast; 13.9% with NCI/ADR-RES ovarian.
`COc1cc(/C=C/c2cc(/C=C/c3ccc(O)c(OC)c3)n(-c3c(Cl)cccc3Cl)c(=O)n2)ccc1O`: the growth is 82.9% with SK-MEL-2 melanoma; 41.4% in the assay with EKVX NSCLC; 27.8% with SN12C renal; 25.2% in the assay on UO-31 renal; 86% with TK-10 renal; 63.2% in the assay with CAKI-1 renal. The growth with A498 renal is 78.5%; with CCRF-CEM leukemia it was 10.4%; in the assay on MOLT-4 leukemia it was 9.71% (active); in the assay on SR leukemia, 4.12% (active); with RPMI-8226 leukemia, 0.562% (active); in the assay on OVCAR-8 ovarian, 7.53% (active). In addition, the growth with OVCAR-5 ovarian was 57.6%; with OVCAR-4 ovarian, 56.3%; in the assay on SK-OV-3 ovarian, 47.7%; with IGROV1 ovarian it was 33.5%; in the assay with OVCAR-3 ovarian, 10.7%; in the assay with HS 578T breast, 36.3%. In addition, the growth in the assay on NCI/ADR-RES ovarian is 55.2%.
As to `CN(C)C(=S)N=Nc1c(O)[nH]c2ccccc12`, the growth with SK-MEL-2 melanoma is -12.6% (active); with EKVX NSCLC it was 14.8%; with SN12C renal, 25.1%; with UO-31 renal it was -19.1% (active); in the assay on TK-10 renal, 28.9%; in the assay with ACHN renal it was 16.9%. Further, the growth is 1.31% (active) in the assay with A498 renal; -11.6% (active) in the assay on CCRF-CEM leukemia; -17.8% (active) in the assay with SR leukemia; -24.1% (active) with OVCAR-8 ovarian; 35.3% in the assay on OVCAR-5 ovarian; 14.9% in the assay on OVCAR-4 ovarian. Besides, the growth is 18.8% in the assay on SK-OV-3 ovarian, 3.86% (active) in the assay on OVCAR-3 ovarian, 13.4% in the assay on HS 578T breast and -11.6% (active) with NCI/ADR-RES ovarian.
For `O=C(Nc1ccc(Cl)cc1)c1cc2cc(F)ccc2cc1O`, the growth with SK-MEL-2 melanoma is 6.39% (active); with EKVX NSCLC, 17%; with SN12C renal, 7.85% (active); with UO-31 renal, 12.6%; in the assay with TK-10 renal, 17.7%; with CAKI-1 renal it was 12%. The growth was -43.4% (active) with A498 renal; 15.6% in the assay on CCRF-CEM leukemia; 7.89% (active) in the assay with MOLT-4 leukemia; 4.79% (active) in the assay with SR leukemia; -8.91% (active) with RPMI-8226 leukemia; 8.21% (active) in the assay with OVCAR-8 ovarian. Besides, the growth in the assay with OVCAR-5 ovarian was 29.9%; in the assay on OVCAR-4 ovarian, 26.4%; with SK-OV-3 ovarian it was -18.7% (active); in the assay on IGROV1 ovarian it was 42.5%; in the assay on OVCAR-3 ovarian, 23%; in the assay on HS 578T breast, 18.6%. For the same compound, the growth in the assay with NCI/ADR-RES ovarian is 4.6% (active).
With `O=[N+]([O-])c1ccc2c(c1)Cc1cc(F)ccc1-2`, the growth with SK-MEL-2 melanoma is 126%; in the assay on EKVX NSCLC, 68.7%; in the assay on SN12C renal it was 99%; in the assay on UO-31 renal, 88.8%; with TK-10 renal it was 96.8%; with CAKI-1 renal, 96.4%. In addition, the growth with CCRF-CEM leukemia is 81.9%; in the assay with MOLT-4 leukemia, 94.1%; in the assay on SR leukemia, 103%; with RPMI-8226 leukemia, 89.3%; in the assay on OVCAR-8 ovarian, 103%; in the assay with OVCAR-5 ovarian it was 96.6%. The growth was 91.7% in the assay with OVCAR-4 ovarian; 99.1% in the assay on SK-OV-3 ovarian; 105% in the assay with IGROV1 ovarian; 113% with OVCAR-3 ovarian; 95.6% in the assay with HS 578T breast; 106% with NCI/ADR-RES ovarian.
Consider `O=S(=O)(Nc1ccc(Br)c(Cl)c1)c1ccc(-c2cnc(C3CC3)o2)cc1`, for which the growth in the assay with SK-MEL-2 melanoma is 34.4%; in the assay on EKVX NSCLC, 33.9%; with SN12C renal it was 41.1%; in the assay on UO-31 renal it was 47.5%; with TK-10 renal, 51.5%; with CAKI-1 renal, 30.9%. Besides, the growth in the assay with A498 renal is -18.2% (active); with CCRF-CEM leukemia, 19.3%; in the assay with MOLT-4 leukemia, 27.6%; with RPMI-8226 leukemia, 20.5%; with OVCAR-8 ovarian it was 20.4%; in the assay with OVCAR-5 ovarian, 29.4%. The growth in the assay with OVCAR-4 ovarian was 46.3%; in the assay with SK-OV-3 ovarian, 36.3%; in the assay with IGROV1 ovarian, 26.8%; with OVCAR-3 ovarian it was -19.6% (active); in the assay on HS 578T breast, 10% (active); in the assay on NCI/ADR-RES ovarian, -15.2% (active).
